Assay results published in PubChem BioAssay (NCATS).
Results filed as inconclusive are left out. The source made the active and inactive calls. Calls come from the whole dose curve; as a rule, active = well fitted curve in the direction sought with a large enough effect; inconclusive = small, poorly fitted or top-dose-only effect, or another doubt; inactive = no such curve, though single readings can be large; an effect the other way counts as inactive or inconclusive. Peptide text beside a SMILES is read from it. * marks the point of attachment. Octanoyl = CCCCCCCC(=O)*

Legend:
[1] = SW1088 Cancer Cell Toxicity qHTS against the NCATS CANVASS Library (AID 1347350); note: nearly all actives have a fitted effect of over 75% in size; note: potency is the fitted concentration of half-maximal effect
How it was run: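 Following a 4 h pre-incubation of 1000 seeded cells, compounds were pinned in an 11-pnt dilution series and left for 72 h; viability then came from CellTiter-Glo.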

[2] = HEK-293 Cancer Cell Toxicity qHTS against the NCATS CANVASS Library (AID 1347355); note: nearly all actives have a fitted effect of over 65% in size; note: potency is the fitted concentration of half-maximal effect
How it was run: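 qHTS cytotoxicity: compounds tested in 11 concentrations on 1000 seeded cells per well over 72 h; bortezomib served as control; signal from CellTiter-Glo luminescence.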

[3] = HPAF-II 12hr Apoptosis Induction qHTS against the NCATS CANVASS Library (AID 1347358)
How it was run: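 Apoptosis in HPAF-II pancreatic cancer cells is scored as caspase 3/7 luminescence following a 12-hour exposure to an 11-point compound series.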

[4] = SDT Cancer Cell Toxicity qHTS against the NCATS CANVASS Library (AID 1347365); note: nearly all actives have a fitted effect of over 60% in size; note: potency is the fitted concentration of half-maximal effect
How it was run: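 Dispense 500 SDT cells per well; pin-transfer compounds; incubate 72 hr at 37C, 5% CO2, 95% RH; add CellTiterGlo and read luminescence.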

[5] = KB-3-1 Cancer Cell Toxicity qHTS against the NCATS CANVASS Library (AID 1347366); note: nearly all actives have a fitted effect of over 75% in size; note: potency is the fitted concentration of half-maximal effect
How it was run: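 Seed KB-3-1 cells at 500/well in DMEM with 10% FBS, add compounds, incubate 72 hr at 37C and 5% CO2, then add CellTiter-Glo and read luminescence after 10 minutes.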

[6] = G06 Cancer Cell Toxicity qHTS against the NCATS CANVASS Library (AID 1347368); note: nearly all actives have a fitted effect of over 60% in size; note: potency is the fitted concentration of half-maximal effect
How it was run: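 Cytotoxicity toward canine glioma G06 cells is scored from cellular ATP via luminescence after 72 hr compound exposure at 500 cells/well.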

[7] = qHTS for ATAD5 Antagonist screened against the NCATS CANVASS Library (AID 1347370); note: nearly all actives have a fitted effect of over 65% in size; note: potency is the fitted concentration of half-maximal effect
How it was run: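 HEK293T cells with a stably integrated ATAD5-controlled luciferase reporter were exposed to compounds (11-pt) alongside 10 uM 5-fluorouridine as ATAD5 stabilizer for 16hr at 37C. Viability was read by CellTiter-Fluor fluorescence, then ATAD5 by luminescence.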

[8] = biological target: Nuclear receptor subfamily 1 group I member 3 (Homo sapiens) (UniProt Q14994); assay: qHTS for Constitutive Androstane Receptor (CAR) Antagonist screened against the NCATS CANVASS Library (AID 1347372); note: potency is the fitted concentration of half-maximal effect
How it was run: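 HepG2 cells stably carrying hCAR and a CYP2B6-2.2kb luciferase reporter were exposed to compounds plus 50 nM CITCO for 24hr at 37C. CAR activity was read by ONE-Glo luminescence, with viability measured first by CellTiter-Fluor.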

[9] = biological target: Nuclear receptor subfamily 1 group I member 3 (Homo sapiens) (UniProt Q14994); assay: qHTS for Constitutive Androstane Receptor (CAR) Agonist screened against the NCATS CANVASS Library (AID 1347373);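 note: every well also contained 1.5 µM PK11195 alongside the test compound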
How it was run: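 CAR agonism is scored as CYP2B6-promoter luciferase induction in a double-stable transfected HepG2 line, where 1.5uM PK11195 is included in each well. Compounds were tested over a 24hr exposure.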

[10] = qHTS for Hypoxia signaling pathway (HIF-1) antagonists against the NCATS CANVASS Library (AID 1347374); note: nearly all actives have a fitted effect of over 60% in size; note: potency is the fitted concentration of half-maximal effect
How it was run: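 HRE-bla ME-180 cells (2,000/well, 0.5% dialyzed FBS) were pre-incubated 5 h, then given an 11-point compound series plus CoCl2 (60 uM solution as added) for 17 h at 37C. CCF4 β-lactamase read (ex 405, em 460/530 nm) after 2 h at RT.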

[11] = 10-beta competent E. coli microbial cell viability qHTS against the NCATS CANVASS Library (AID 1347376); note: series mostly up to about 46 µM
How it was run: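 Cytotoxicity toward competent E. coli is scored from cellular ATP content via BacTiter-Glo luminescence following overnight compound exposure at 37C, 5% CO2.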

[12] = qHTS for H2AX Agonists against the NCATS CANVASS Library (AID 1347378);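 note: phospho-H2AX S139 level in CHO-K1 lysates by TR-FRET emission ratio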
How it was run: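 Following overnight seeding, CHO-K1 cells are incubated with a concentration series of compound for 3 hr at 37C (final DMSO 0.76%). Cells are then lysed, detection antibodies added, and emission ratio 665/620 nm recorded after 24 hr at room temperature.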

[13] = Cytotoxicity qHTS for assessment of Hepg2 cells membrane integrity screened against the NCATS CANVASS Library (AID 1347387)
How it was run: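 Fluorescence proportional to lysed-cell number, from LDH leaking out of HepG2 cells exposed 5 hr at 37C to 0.59 nM - 46 uM compound (11-point qHTS), is measured after 10 min with CytoTox-ONE.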

[14] = qHTS for Activators of p53 Stress Response Pathway screened against the NCATS CANVASS Library (AID 1347388)
How it was run: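 p53RE-bla HCT-116 cells (4000/well) were plated 5 h at 37C, exposed to compounds for 16 h at 37C over an 11-point concentration series, then loaded with CCF4 for 2 h at room temperature; 460/530 nm emission ratio read.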

[15] = qHTS assay for small molecule disruptors of mitochondrial membrane potential screened against the NCATS CANVASS Library (AID 1347389); note: nearly all actives have a fitted effect of over 60% in size; note: potency is the fitted concentration of half-maximal effect
How it was run: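 Compounds tested in 11-point qHTS series on HepG2 cells for 1 hr; membrane-potential dye added for 30 min at 37C. Lower red-to-green ratio indicates loss of potential.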

[16] = Secretion counterscreen for inhibitors of the SERCaMP assay screened against the NCATS CANVASS Library (AID 1347390);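 note: light from luciferase secreted into medium read as a measure of general secretion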; note: potency is the fitted concentration of half-maximal effect
How it was run: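 Counterscreen identifying compounds that disrupt secretion, using SH-SY5Y cells with a constitutively secreted Gaussia luciferase reporter. A 20 h compound exposure (top 77 uM) precedes luminescent detection with coelenterazine.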

[17] = qHTS for activators of dead-cell proteases activity screened against the NCATS CANVASS Library (AID 1347392);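 note: luminescence from protease leaking out of membrane-damaged cells cleaving impermeant substrate; rising signal means more cytotoxicity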
How it was run: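 HepG2 cells (2000/well) attached 18 h at 37C, then exposed 5 h to compounds (11-point qHTS). Dead-cell protease activity read as luminescence from cell-impermeant AAF-aminoluciferin substrate after 15 min at room temperature.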

[18] = qHTS for inhibitors of ER calcium dysfunction: SERCaMP assay screened against the NCATS CANVASS Library (AID 1347393);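 note: series mostly up to about 77 µM; lower secreted reporter signal means inhibitor of ER calcium depletion; nearly all actives have a fitted effect of over 40% in size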
How it was run: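 qHTS in SH-SY5Y reporter cells: 16 h compound pretreatment, 4 h thapsigargin, then secreted Gaussia luciferase measured by luminescence.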

[19] = Viability qHTS for inhibitors of the SERCaMP assay screened against the NCATS CANVASS Library (AID 1347400); note: nearly all actives have a fitted effect of over 70% in size; note: potency is the fitted concentration of half-maximal effect
How it was run: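 Cytotoxicity counter-screen: ATP content (CellTiter-Glo luminescence) of SH-SY5Y-GLuc SERCaMP MJH297 cells after 48 h at 37C with compounds in an 11-point qHTS series.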

[20] = Redox Reaction Profiling qHTS: Assay Interference Panel against the NCATS CANVASS Library (AID 1347401)
How it was run: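 Resazurin (5 uM) conversion to resorufin measured with 200 uM DTT in 50 mM HEPES pH 7.3, 50 mM NaCl. Compounds tested in 11-point qHTS series. Fluorescence (ex 525/em 598 nm) read before and after 15 min dark incubation.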

Measured: Potency

Chain of Nuclear receptor subfamily 1 group I member 3 (Homo sapiens) (Q14994 whole entry, looked up): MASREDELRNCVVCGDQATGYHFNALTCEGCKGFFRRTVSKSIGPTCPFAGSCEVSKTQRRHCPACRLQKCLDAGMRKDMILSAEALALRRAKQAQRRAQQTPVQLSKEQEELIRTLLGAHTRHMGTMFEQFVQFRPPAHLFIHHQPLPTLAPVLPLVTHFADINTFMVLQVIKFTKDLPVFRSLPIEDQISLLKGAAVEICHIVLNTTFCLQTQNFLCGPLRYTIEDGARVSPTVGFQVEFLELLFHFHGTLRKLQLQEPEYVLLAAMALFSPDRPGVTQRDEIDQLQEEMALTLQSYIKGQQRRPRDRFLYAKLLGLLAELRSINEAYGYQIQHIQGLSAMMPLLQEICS

CCCCCCCC(=O)N[C@@H](CC(C)C)C(=O)N[C@H](C=O)CCC(=O)O (Octanoyl-Leu-Glu-aldehyde)
inactive: all assays above

CCCCCCCCCCCCCCCC(=O)OC/C=C(\C)CCCC(C)CC(C)C(C)C (stereo not given)
inactive: all assays above

C[C@@H](CCC[C@]1(C)C(=O)C=C[C@]23C[C@H]4C[C@H](O[C@@]4(C)C2)C31)C(=O)N[C@@H](CO)C(=O)O (stereo not given in full)
inactive: all assays above

C[C@@H]1O[C@H](c2c(O)cc(O)c3c(=O)cc(-c4ccc(O)cc4)oc23)[C@H](O)[C@H](O)[C@H]1O
inactive: all assays above

C/C(=C\[C@H](C)C(=O)CCCC1CC(=O)NC(=O)C1)[C@@H]1OC(=O)/C=C/CC/C=C/C[C@@H](O)[C@@H]1C
active: [2] 1.87 µM | [4] 0.935 µM | [5] 14.8 µM | [6] 1.05 µM | [7] 2.34 µM | [8] 3.71 µM | [10] 1.06 µM | [16] 3.84 µM | [19] 5.38 µM
inactive: [3] | [9] | [11] | [13] | [14] | [15] | [17] | [18]

C=C[C@]1(C)CC[C@@H]([C@H](C)C(=O)OCC)O1
not listed: [2] | [4] | [6] | [8] | [15]
inactive: all other assays above

CC(=O)O[C@@H]1C=C2C(=O)OC[C@]2(O)[C@@]2(C)CCCC(C)(C)[C@H]12
active: [1] 5.3 µM | [2] 8.33 µM | [4] 13.2 µM | [6] 10.5 µM | [10] 7.47 µM | [15] 18.6 µM | [16] 15.3 µM | [19] 12 µM
inactive: [9] | [11] | [14] | [18] | [20]
